This passage reports growth inhibition results from PubChem BioAssay (NCI).

About 79,000 compounds went through this panel and 15% of them were active in at least one assay; those are over-represented in the sample as a whole. Values without a mark were called inactive. Activity calls are given as the source filed them. Rule as the data show it: active = growth inhibition above about 70%; inactive = the rest.

One test in a line: NCI Yeast Anticancer Drug Screen. Data for the sgs1 mgt1 strain (AID 161).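 Also: 0% = growth of cultures given vehicle only.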 The conditions noted are these: S. cerevisiae sgs1 mgt1 strain, at 50.0 µM, stronger effect = higher value. An outline of the steps:
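Yeast cells carrying a defined DNA-repair defect were exposed to test compounds. Growth inhibition was measured relative to vehicle-treated controls.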
`CCCCCCCCCC1OCC(C)O1` (stereo not given): the growth inhibition was 73.2% (active).
As to `O=[N+]([O-])c1ccc2c(c1)/C(=C/c1ccc(O)cc1)c1ccccc1-2`, the growth inhibition is 91.3% (active).
Still for that read-out and setting: the value for `COc1cc2c(cc1OC(C)=O)C(=O)C(Br)(Br)CCC2` was 65.1%; that for `COC(=O)c1cc2c(oc1=O)-c1ccccc1N(C=O)C2` was 11.4%; that for `CC(=O)Nc1ccc(S(=O)(=O)/N=C2\C=CC(=O)c3ccccc32)cc1` was 79.9% (active).
Regarding `C/C(=N/NC(=S)N(C)C)c1ccccc1O`, the growth inhibition was 52%.
Turning to `CC(CN(C)C)C(=O)/C=C/c1c(Cl)cccc1Cl` (stereo not given), the growth inhibition is 90.2% (active).
Same read-out and setting: the value for `N#CC(O)C(Br)(Br)Br` (stereo not given) was 83.3% (active).
Same read-out and setting: to `C=Cc1cc(N=Nc2ccc([N+](=O)[O-])cc2)ccc1N(C)C` belongs 4.6%; to `Cc1cccnc1NC(=S)Nc1ccccc1Cl`, 93.2% (active); to `O=C1C=CC(=O)c2c(O)c(N3CCC[C@@H]3CO)c(Cl)c(O)c21`, 51.2%.
As for `Cc1cc(C(=O)O)c(C)c2c1sc1ccccc12`, the growth inhibition is 62.8%.
In the case of `COc1cccc2c1OC(c1ccc(Cl)cc1)C([N+](=O)[O-])=C2` (stereo not given), the growth inhibition was 87.6% (active).
In the case of `CC1=C(C(=O)Nc2cccc(Cl)c2)C(c2ccccc2F)C(C(=O)Nc2cccc(Cl)c2)=C(C)N1`, the growth inhibition was 86.2% (active).
Still for that read-out and setting: the value for `Cc1ccc(C2C(O)=C(c3ccccc3)Sc3ccc(C)cc32)cc1` (stereo not given) was 77% (active); that for `CC(=O)Oc1ccc(C)c(C(C)C(Cl)(Cl)Cl)c1` (stereo not given) was 58.3%.
For the compound `CCCC(=O)Oc1ccc(-c2ccc(Br)cc2)cc1`, the growth inhibition is 88.8% (active).
In the case of `CCCCC#CCOC(=O)c1cc([N+](=O)[O-])cc([N+](=O)[O-])c1`, the growth inhibition is 99.8% (active).
The same measure, in the same setting: the value for `COC(=O)c1ccc(Cl)c(Cl)c1` was 11.8%.
Consider `Cc1cc(Br)c2ccccc2c1N`, for which the growth inhibition was 94.2% (active).
As for `C=C1N(S(=O)(=O)c2ccc(C)cc2)C(=O)OCC12CCCC2`, the growth inhibition is 20%.
On the same count and under the same terms, to `CCCCCCCCN=C(N)c1ccc(C(=O)OCC2CCCCC2)cc1` belongs 99.7% (active); to `Nc1ccc2ccc3cccc4ccc1c2c34`, 48.5%; to `C=C(Br)CN(CC(=C)Br)C(C)=O`, -2.5%.
Still for that read-out and setting: to `[Ce+3].[Cl-].[O-]/N=C(\c1ccccc1)c1ccccn1.[O-]/N=C(\c1ccccc1)c1ccccn1.[O-]/N=C(\c1ccccc1)c1ccccn1` belongs 85.8% (active).
Turning to `O=CCCCc1cc2c(cc1Br)CCC2`, the growth inhibition is 64.2%.
On the same count and under the same terms, the value for `C1=C(CC2=C[P+](c3ccccc3)(c3ccccc3)C=C(c3ccccc3)O2)OC(c2ccccc2)=C[P+]1(c1ccccc1)c1ccccc1` was 86.2% (active).
Still for that read-out and setting: the value for `CC/C=C(\C)CC(C)O` (stereo not given) was 77.6% (active).
Turning to `CCC(c1ccc(Cl)cc1)C(C#N)c1ccc(Cl)cc1` (stereo not given), the growth inhibition was 68.1%.
With `CN1/C(=C/C=C/C(I)=C/C=C/C2=[N+](C)c3ccccc3C2(C)C)C(C)(C)c2ccccc21`, the growth inhibition is 80.6% (active).
The same measure, in the same setting: to `Nc1ccc(N)c2c1C(=O)c1ccccc1C2=O` belongs 24.6%; to `CN1C=COC1N=C1CCCCC1` (stereo not given), -5.2%; to `Clc1ccc(Cc2nc3ccccc3s2)c(Cl)c1`, 94.1% (active).
For the compound `O=CC1(c2ccc(Cl)cc2)NC(=O)NC1=O` (stereo not given), the growth inhibition was -9.45%.
As to `O=C(CSc1nnc(-c2ccc(N=Cc3ccc(Cl)cc3)cc2)o1)Nc1ccc(Cl)cc1Cl`, the growth inhibition was 95.9% (active).
On to `O=C(Oc1ccccc1)C1CCCCC1C(=O)Oc1ccccc1` (stereo not given), for which the growth inhibition was 30.4%.
Take `O=C(O)Cc1ccc2c(c1O)C(=O)c1ccccc1C2=O`: the growth inhibition is 78.8% (active).
Same read-out and setting: the value for `O=[N+]([O-])c1cccc(F)c1O` was 42.5%; that for `CCc1nc2c(O)ccc(O)c2nc1C` was 65%.
With `COC(=O)N/N=C(/CC1(O)C(=O)Nc2ccccc21)c1ccc(Cl)cc1Cl` (stereo not given), the growth inhibition is 98.2% (active).

The nature of a further test: NCI Yeast Anticancer Drug Screen. Data for the cln2 rad14 strain (AID 165).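 Also: 0% = growth equal to vehicle treated cultures.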 The conditions noted are these: S. cerevisiae cln2 rad14 strain, at 5.0 µM (retest, dose inferred, filed as 0.5), stronger effect = higher value. An outline of the steps: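 Strain: cln2 rad14 yeast, altered in cell cycle control and DNA damage repair. Read-out: growth inhibition vs vehicle.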
As for `CCCCCCCCCC1OCC(C)O1` (stereo not given), the growth inhibition was 6%.
For `O=[N+]([O-])c1ccc2c(c1)/C(=C/c1ccc(O)cc1)c1ccccc1-2`, the growth inhibition is -2%.
Same read-out and setting: the value for `COc1cc2c(cc1OC(C)=O)C(=O)C(Br)(Br)CCC2` was 13%.
Still for that read-out and setting: to `COC(=O)c1cc2c(oc1=O)-c1ccccc1N(C=O)C2` belongs -11%; to `CC(=O)Nc1ccc(S(=O)(=O)/N=C2\C=CC(=O)c3ccccc32)cc1`, -9%.
On the same count and under the same terms, to `C/C(=N/NC(=S)N(C)C)c1ccccc1O` belongs 18%; to `CC(CN(C)C)C(=O)/C=C/c1c(Cl)cccc1Cl` (stereo not given), 2%.
For `N#CC(O)C(Br)(Br)Br` (stereo not given), the growth inhibition was 6%.
On the same count and under the same terms, to `C=Cc1cc(N=Nc2ccc([N+](=O)[O-])cc2)ccc1N(C)C` belongs -2%.
Take `Cc1cccnc1NC(=S)Nc1ccccc1Cl`: the growth inhibition is -12%.
Consider `O=C1C=CC(=O)c2c(O)c(N3CCC[C@@H]3CO)c(Cl)c(O)c21`, for which the growth inhibition was 19%.
On the same count and under the same terms, to `Cc1cc(C(=O)O)c(C)c2c1sc1ccccc12` belongs -64%; to `COc1cccc2c1OC(c1ccc(Cl)cc1)C([N+](=O)[O-])=C2` (stereo not given), 86% (active).
Consider `CC1=C(C(=O)Nc2cccc(Cl)c2)C(c2ccccc2F)C(C(=O)Nc2cccc(Cl)c2)=C(C)N1`, for which the growth inhibition is 36%.
On the same count and under the same terms, the value for `Cc1ccc(C2C(O)=C(c3ccccc3)Sc3ccc(C)cc32)cc1` (stereo not given) was -5%; that for `CC(=O)Oc1ccc(C)c(C(C)C(Cl)(Cl)Cl)c1` (stereo not given) was 8%.
With `CCCC(=O)Oc1ccc(-c2ccc(Br)cc2)cc1`, the growth inhibition was -6%.
As to `CCCCC#CCOC(=O)c1cc([N+](=O)[O-])cc([N+](=O)[O-])c1`, the growth inhibition is 67%.
Still for that read-out and setting: to `COC(=O)c1ccc(Cl)c(Cl)c1` belongs 1%; to `Cc1cc(Br)c2ccccc2c1N`, -1%; to `C=C1N(S(=O)(=O)c2ccc(C)cc2)C(=O)OCC12CCCC2`, -21%.
With `CCCCCCCCN=C(N)c1ccc(C(=O)OCC2CCCCC2)cc1`, the growth inhibition is 98% (active).
With `Nc1ccc2ccc3cccc4ccc1c2c34`, the growth inhibition is -1%.
As to `C=C(Br)CN(CC(=C)Br)C(C)=O`, the growth inhibition was 15%.
Same read-out and setting: the value for `[Ce+3].[Cl-].[O-]/N=C(\c1ccccc1)c1ccccn1.[O-]/N=C(\c1ccccc1)c1ccccn1.[O-]/N=C(\c1ccccc1)c1ccccn1` was 29%; that for `O=CCCCc1cc2c(cc1Br)CCC2` was 10%.
On the same count and under the same terms, the value for `C1=C(CC2=C[P+](c3ccccc3)(c3ccccc3)C=C(c3ccccc3)O2)OC(c2ccccc2)=C[P+]1(c1ccccc1)c1ccccc1` was 25%.
With `CC/C=C(\C)CC(C)O` (stereo not given), the growth inhibition is 1%.
The same measure, in the same setting: the value for `CCC(c1ccc(Cl)cc1)C(C#N)c1ccc(Cl)cc1` (stereo not given) was -8%; that for `CN1/C(=C/C=C/C(I)=C/C=C/C2=[N+](C)c3ccccc3C2(C)C)C(C)(C)c2ccccc21` was 8%; that for `Nc1ccc(N)c2c1C(=O)c1ccccc1C2=O` was 3%.
As to `CN1C=COC1N=C1CCCCC1` (stereo not given), the growth inhibition is 11%.
For the compound `Clc1ccc(Cc2nc3ccccc3s2)c(Cl)c1`, the growth inhibition was 34%.
For `O=CC1(c2ccc(Cl)cc2)NC(=O)NC1=O` (stereo not given), the growth inhibition was 3%.
Same read-out and setting: to `O=C(CSc1nnc(-c2ccc(N=Cc3ccc(Cl)cc3)cc2)o1)Nc1ccc(Cl)cc1Cl` belongs 27%; to `O=C(Oc1ccccc1)C1CCCCC1C(=O)Oc1ccccc1` (stereo not given), 10%.
In the case of `O=C(O)Cc1ccc2c(c1O)C(=O)c1ccccc1C2=O`, the growth inhibition is -2%.
Still for that read-out and setting: the value for `O=[N+]([O-])c1cccc(F)c1O` was 6%.
Take `CCc1nc2c(O)ccc(O)c2nc1C`: the growth inhibition was -55%.
Same read-out and setting: to `COC(=O)N/N=C(/CC1(O)C(=O)Nc2ccccc21)c1ccc(Cl)cc1Cl` (stereo not given) belongs 12%.
